Our source for the growth values is PubChem BioAssay (NCI).

This is part of a sample that, as a whole, favours compounds with a hit. Of some 83,000 tested, about 20% had one in any assay.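 Plates (96-well) were seeded with cells, treated with compound at one concentration, and incubated for 48 hours before percent growth was determined.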 A number with no mark means an inactive call. The source made the active and inactive calls. How the source made its calls: active means growth percent below 10; inactive means the rest.

Assay in all cases: NCI-60 one-dose screen, 48 h (100 = growth as untreated, 0 = no growth, -100 = all killed)
Common to all, as to conditions: 10 µM unless noted

The test system of assay [1] is NCI-H23 lung.
For assay [2], the system named is NCI-H226 lung.
The subject of assay [3] is HOP-62 NSCLC.
For assay [4], the system named is NCI-H460 lung.
Assay [5] has as its system HOP-92 NSCLC.
In assay [6] the test system is NCI-H522 lung.
In assay [7] the test system is A549/ATCC NSCLC.
The subject of assay [8] is 786-0 renal.
Assay [9] relates to DU-145 prostate.
Assay [10] deals with K-562 leukemia.
Assay [11] relates to MALME-3M melanoma.
Assay [12] concerns MDA-MB-231 breast.
For assay [13], the system named is RXF 393 renal.
Assay [14] has as its system SF-268 CNS.
Assay [15] has as its system SF-295 CNS.
The subject of assay [16] is SF-539 CNS.
The subject of assay [17] is UACC-257 melanoma.
Assay [18] relates to M14 melanoma.
For assay [19], the system named is COLO 205 colon.
Assay [20] has as its system NCI-H322M lung.

With `CCN(CC)S(=O)(=O)c1ccc(S(=O)(=O)N2CCC[C@@H](C(=O)N3CCN(C(=O)OC(C)(C)C)CC3)C2)cc1`, the growth in assay [1] was 53.6%; in assay [2] it was 77.9%; in assay [3], 66.1%; in assay [4] it was 73.4%; in assay [5] it was 74.9%; in assay [6], 68.4%. Further, the growth in assay [7] was 67.7%; in assay [8], 92.8%; in assay [9], 61.2%; in assay [10], 35%; in assay [11], 93.7%; in [12], 77.7%. The growth is 74.4% in assay [13]; 73.1% in assay [14]; 55.8% in assay [15]; 77.7% in [16]; 49.9% in assay [17]; 77.9% in assay [18].

`Cc1[nH]c(/C=C/C(=O)c2ccc(C(F)(F)F)c(F)c2)c(C)c1C(=O)NCC(C)C`: the growth is 101% in [1]; 98.2% in assay [2]; 87.7% in [3]; 101% in assay [4]; 108% in [5]; 99.4% in assay [6]. Moreover, the growth was 95.4% in [7]; 103% in [8]; 113% in assay [19]; 101% in assay [9]; 101% in assay [10]; 96.6% in assay [11]. For the same compound, the growth in [12] was 99.4%; in [13], 93.8%; in assay [14] it was 95.8%; in assay [15] it was 90.9%; in assay [16] it was 96%; in assay [17], 99.2%. Further, the growth in assay [18] is 104%.

For `COc1cccc(/C=C/C(=O)c2cc3c(N)c(C(=O)Nc4cccc(Cl)c4C)sc3nc2C)c1`, the growth in assay [1] was 20.4%; in [2], -23.6% (active); in [3], -24.1% (active); in [4] it was -23.5% (active); in [5], 20.3%; in assay [6], -69.7% (active). The growth in assay [7] was 3.76% (active); in [8], -43.8% (active); in assay [19], -27.1% (active); in assay [9], 4.37% (active); in [10], 11%; in assay [11], 14.7%. For the same compound, the growth in assay [12] is -26.5% (active); in assay [13], -71% (active); in [14], 10.1%; in [15], 5.12% (active); in assay [16], -36% (active); in [17], 57.4%. Besides, the growth in [18] was -28.4% (active).

With `COc1cc(/C=N/Nc2ccccc2F)cc(OC)c1OC`, the growth in assay [1] is 101%; in assay [2], 95.6%; in assay [3] it was 94.4%; in [4], 101%; in assay [5], 99.1%; in assay [6] it was 68.7%. For the same compound, the growth in [7] was 95.5%; in assay [8], 90.4%; in assay [19], 109%; in [9], 106%; in assay [10] it was 48.5%; in [11] it was 99%. The growth is 81.5% in assay [12]; 123% in assay [13]; 83.2% in [14]; 98.1% in assay [15]; 99.3% in assay [16]; 116% in assay [17]. In addition, in assay [18], the growth was 96.5%.

For the compound `Clc1nccc2c(-c3csc(-c4c[nH]c5ccccc45)n3)c[nH]c12`, the growth in assay [1] is 68.8%; in assay [2] it was 39.5%; in assay [3], 101%; in assay [4] it was 11.9%; in assay [5], 24.3%; in assay [6], 18.5%. For the same compound, the growth in assay [7] was 29.1%; in assay [8] it was 27.7%; in assay [19], 33.3%; in [9], 31.6%; in assay [10], 10.3%; in [11] it was 79.8%. Moreover, the growth in assay [12] is 24.8%; in [13], 12.4%; in assay [14], 73.4%; in [15], 26.7%; in [16], 41.9%; in assay [17], -29.2% (active). Moreover, the growth in assay [18] is -26.6% (active).

For `FC(F)(F)c1[nH]ncc1-c1nc2c(N3CCCCC3)cc3[nH]ncc3c2c2c1CCCC2`, the growth in [1] is -9.72% (active); in assay [2] it was 2.93% (active); in assay [20], -2.53% (active); in assay [3] it was -8.3% (active); in assay [4], 3.42% (active); in [6], -28.4% (active). Moreover, the growth was 5.13% (active) in [7]; -1.84% (active) in assay [8]; 10.2% in assay [9]; 14.1% in [10]; 0.904% (active) in assay [11]; 3.41% (active) in assay [12]. For the same compound, the growth in assay [13] is -92% (active); in assay [14], -11.7% (active); in assay [15], 7.04% (active); in [16] it was -72.2% (active); in assay [17], 0.68% (active); in assay [18], 2% (active).

As for `CN1CCN(CCCOc2ccc3ncnc(Nc4ccc(Oc5cccc(F)c5)c(Cl)c4)c3c2)CC1`, the growth in assay [1] was 50.8%; in assay [2], 88.4%; in [3], 48.7%; in [4], -62.8% (active); in assay [5], 31.4%; in [6] it was 22%. Besides, the growth in assay [7] is 21.1%; in assay [8], -3.9% (active); in assay [19], -37% (active); in [9], 15.2%; in assay [10], -30% (active); in assay [11], -72.4% (active). The growth in assay [12] was -65.4% (active); in assay [13], -55.7% (active); in assay [14] it was 40.5%; in assay [15], -35% (active); in assay [16] it was -75.1% (active); in assay [17] it was -59.6% (active). The growth in assay [18] is -75.7% (active).

With `COC(=O)c1nc(-c2ccccc2)oc1S(=O)(=O)N1CCC(C(N)=O)CC1`, the growth in assay [1] is 90.4%; in [2], 85.2%; in assay [3] it was 104%; in [4] it was 102%; in assay [5], 23.7%; in assay [6] it was 0.81% (active). Moreover, the growth in assay [7] was 98.8%; in assay [8], 51.9%; in [19], 20.6%; in assay [9] it was 55.1%; in assay [10], 14.8%; in [11] it was 46.1%. Moreover, the growth in assay [12] is 76%; in assay [13], 47.4%; in assay [14], 85.9%; in assay [15], 107%; in assay [16], 63.2%; in assay [17], 69.2%. In assay [18], the growth is 48.1%.
